The text below walks through data of PubChem BioAssay (EPA / NIEHS).

Active and inactive are the calls of the source. Rule for the calls: active = hit-call score of the fitted dose curve at least 0.9, where 1 is the maximum; inactive = score below 0.9.

Settings in all cases: mRNA level, 48 h; actives raise or lower the signal
Read-out in assay [1]: growth arrest and DNA damage 45 (GADD45G), GADD45G (gene 10912)
In words: LTEA_HepaRG_GADD45G: Life Technologies and Expression Analysis (LTEA) Assay for growth arrest and DNA damage 45 (GADD45G) using HepaRG (AID 2283499). The gist of the method:
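GADD45G transcript level by qRT-PCR (housekeeping-normalized: ACTB, GAPDH, POLR2A) after 48 h chemical treatment of a single HepaRG lot in serum-free induction medium; eight-point half-log series up to 100 uM in 0.5% DMSO, duplicates, up- or down-regulation scored.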

Read-out in assay [2]: Glutamate-cysteine ligase regulatory (GCLM), GCLM (gene 2730)
In words: LTEA_HepaRG_GCLM: Life Technologies and Expression Analysis (LTEA) Assay for Glutamate-cysteine ligase regulatory (GCLM) using HepaRG (AID 2283500). In a few lines:
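In this multiplexed HepaRG gene-expression assay, GCLM mRNA change after 48 h treatment (8 concentrations, max 100 uM) was scored against DMSO by bidirectional curve fitting.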

Read-out in assay [3]: Glutathione S-transferase M3 (GSTM3), GSTM3 (gene 2947)
As to the kind of experiment: LTEA_HepaRG_GSTM3: Life Technologies and Expression Analysis (LTEA) Assay for Glutathione S-transferase M3 (GSTM3) using HepaRG (AID 2283501). The gist of the method:
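GSTM3 transcript levels came from Fluidigm TaqMan qRT-PCR normalized to three housekeeping genes, fitted in both directions against DMSO. HepaRG cultures received chemicals for 48 h in serum-free induction medium (0.5% DMSO), 8 half-log concentrations up to 100 uM, duplicate.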

Read-out in assay [4]: Heat shock 70 kDa protein 1 (HSPA1A), gene 3303
In words: LTEA_HepaRG_HSPA1A: Life Technologies and Expression Analysis (LTEA) Assay for Heat shock 70 kDa protein 1 (HSPA1A) using HepaRG (AID 2283502). The gist of the method:
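An oxidative-stress marker readout: HepaRG cells treated 48 h in duplicate with an eight-point series (highest 100 uM) had HSPA1A mRNA quantified by TaqMan qRT-PCR. Activity was fitted in both directions using 0.5% DMSO as baseline.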

Read-out in assay [5]: Hypoxia-inducible factor 1-alpha (Homo sapiens) (UniProt Q16665)
In words: LTEA_HepaRG_HIF1A: Life Technologies and Expression Analysis (LTEA) Assay for Hypoxia-inducible factor 1 (HIF1A) Trancription factor using HepaRG (AID 2283503). The gist of the method: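 Gain- or loss-of-signal HIF1A mRNA changes are fitted against a DMSO baseline. HepaRG cultures receive eight concentrations, highest 100 uM, for 48 h in serum-free induction medium with 0.5% DMSO.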

Read-out in assay [6]: 3-Hydroxy-3-Methylglutaryl-CoA Synthase 2 (HMGCS2), HMGCS2 (gene 3158)
In words: LTEA_HepaRG_HMGCS2: Life Technologies and Expression Analysis (LTEA) Assay for 3-Hydroxy-3-Methylglutaryl-CoA Synthase 2 (HMGCS2) using HepaRG (AID 2283504). The gist of the method:
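Readout is HMGCS2 transcript by qRT-PCR, housekeeping-normalised (ACTB/GAPDH/POLR2A) and fitted bidirectionally against 0.5% DMSO. Differentiated HepaRG cells received chemicals 48 h, duplicate wells, eight half-log concentrations topping at 100 uM.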

Read-out in the next assay: HGF (gene 3082)
As to the kind of experiment: LTEA_HepaRG_HGF: Life Technologies and Expression Analysis (LTEA) Assay for Hepatocyte Growth Facto (HGF) using HepaRG (AID 2283505). The gist of the method: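 HGF transcript was quantified by TaqMan qRT-PCR against three housekeeping genes after 48 h treatment of HepaRG cells. Exposure ran in duplicate over eight half-log steps topping at 100 uM in 0.5% DMSO vehicle.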

Read-out in assay [7]: Insulin Like Growth Factor 1 (IGF1), IGF1 (gene 3479)
In words: LTEA_HepaRG_IGF1: Life Technologies and Expression Analysis (LTEA) Assay for Insulin Like Growth Factor 1 (IGF1) using HepaRG (AID 2283506). The gist of the method:
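Endpoint: IGF1 mRNA change by qRT-PCR, housekeeping-normalized, fitted bidirectionally relative to 0.5% DMSO vehicle. Human HepaRG cells were treated 48 h in serum-free induction medium, eight half-log concentrations topping at 100 uM.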

Read-out in assay [8]: Intercellular Adhesion Molecule 1 (ICAM1), ICAM1 (gene 3383)
In words: LTEA_HepaRG_ICAM1: Life Technologies and Expression Analysis (LTEA) Assay for Intercellular Adhesion Molecule 1 (ICAM1) using HepaRG (AID 2283507). In a few lines: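 ICAM1 transcript levels measured by qRT-PCR, normalized to three housekeeping genes (ACTB, GAPDH, POLR2A), after 48 h chemical exposure of HepaRG cells. Duplicate eight-point half-log series from 100 uM in 0.5% DMSO; gain or loss fitted against vehicle.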

Read-out in assay [9]: Insulin-like growth factor-binding protein 1 (IGFBP1), IGFBP1 (gene 3484)
As to the kind of experiment: LTEA_HepaRG_IGFBP1: Life Technologies and Expression Analysis (LTEA) Assay for Insulin-like growth factor-binding protein 1 (IGFBP1) using HepaRG (AID 2283508). The gist of the method: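 Read-out is qRT-PCR transcript level normalized to three housekeeping genes, fitted in both directions against 0.5% DMSO. Differentiated HepaRG cells received eight half-log concentrations (top 100 uM) in duplicate for 48 h in serum-free induction medium.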

Read-out in assay [10]: Interleukin 6 (IL6), IL6 (gene 3569)
As to the kind of experiment: LTEA_HepaRG_IL6: Life Technologies and Expression Analysis (LTEA) Assay for Interleukin 6 (IL6) using HepaRG (AID 2283509). The gist of the method: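 Changes in IL6 mRNA, up or down relative to 0.5% DMSO controls, were derived from concentration-response curves in human HepaRG cells treated for 48 h at up to 100 uM, with ACTB, GAPDH and POLR2A as normalizers.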

Read-out in assay [11]: Interleukin 6 Receptor (IL6R), IL6R (gene 3570)
As to the kind of experiment: LTEA_HepaRG_IL6R: Life Technologies and Expression Analysis (LTEA) Assay for Interleukin 6 Receptor (IL6R) using HepaRG (AID 2283510).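 For AC50: differentiated human HepaRG liver cells in serum-free induction medium.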 In a few lines:
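In this HepaRG screen, test chemicals act on cells for 48 h at up to 100 uM (eight half-log points, duplicate wells). IL6R expression is quantified by qRT-PCR after normalization to ACTB, GAPDH and POLR2A, with DMSO as baseline.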

Read-out in assay [12]: Potassium channel subfamily K member 1 (KCNK1), KCNK1 (gene 3775)
In words: LTEA_HepaRG_KCNK1: Life Technologies and Expression Analysis (LTEA) Assay for Potassium channel subfamily K member 1 (KCNK1) using HepaRG (AID 2283511). In a few lines: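 Human HepaRG cultures receive test chemicals for 48 h in 0.5% DMSO, top concentration 100 uM with half-log dilutions. Induction or suppression of KCNK1 mRNA relative to DMSO is derived by bidirectional fitting of qRT-PCR data.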

Read-out in assay [13]: Keratin 19 (KRT19), KRT19 (gene 3880)
As to the kind of experiment: LTEA_HepaRG_KRT19: Life Technologies and Expression Analysis (LTEA) Assay for Keratin 19 (KRT19) using HepaRG (AID 2283512). In a few lines:
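KRT19 transcript measured by TaqMan qRT-PCR, referenced to three housekeeping genes, after HepaRG cells received test chemicals for 48 h. Eight half-log concentrations, top 100 uM, 0.5% DMSO vehicle; increases and decreases both fitted.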

Read-out in assay [14]: JUN Transcription Factor, JUN (gene 3725)
In words: LTEA_HepaRG_JUN: Life Technologies and Expression Analysis (LTEA) Assay for JUN Transcription Factor using HepaRG (AID 2283513). In a few lines:
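Gene-expression endpoint: JUN mRNA (qRT-PCR, normalized to three reference genes) in HepaRG cultures treated 48 h with chemicals, duplicate wells, 100 uM maximum with half-log dilutions; bidirectional fitting relative to 0.5% DMSO.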

Read-out in assay [15]: Lipoprotein lipase (LPL), LPL (gene 4023)
As to the kind of experiment: LTEA_HepaRG_LPL: Life Technologies and Expression Analysis (LTEA) Assay for Lipoprotein lipase (LPL) using HepaRG (AID 2283515). The gist of the method: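 Concentration-response testing used half-log steps from 100 uM in 0.5% DMSO on human HepaRG cells, 48 h, duplicate wells. Phenobarbital 1 mM served as induction control; LPL mRNA was normalized to ACTB, GAPDH, POLR2A.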

Read-out in assay [16]: MicroRNA 122 (MIR122), gene 406906
As to the kind of experiment: LTEA_HepaRG_MIR122: Life Technologies and Expression Analysis (LTEA) Assay for MicroRNA 122 (MIR122) using HepaRG (AID 2283516). Note: the transcript read is the microRNA miR-122. In a few lines:
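Changes in transcript abundance, up or down relative to 0.5% DMSO vehicle, were scored after 48 h chemical treatment of HepaRG cells (maximum 100 uM). Quantification used TaqMan qRT-PCR normalized to housekeeping genes.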

Read-out in assay [17]: matrix metalloproteinase-10 (MMP10), MMP10 (gene 4319)
As to the kind of experiment: LTEA_HepaRG_MMP10: Life Technologies and Expression Analysis (LTEA) Assay for matrix metalloproteinase-10 (MMP10) using HepaRG (AID 2283517). The gist of the method: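 In differentiated HepaRG cultures kept in 0.5% DMSO, test chemicals act for 48 h over an eight-point range with a top dose of 100 uM. Expression is then quantified by TaqMan RT-PCR against ACTB, GAPDH and POLR2A.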

Read-out in a further assay: MYC, MYC (gene 4609)
As to the kind of experiment: LTEA_HepaRG_MYC: Life Technologies and Expression Analysis (LTEA) Assay for MYC using HepaRG (AID 2283518). In a few lines: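 MYC transcript changes, up or down relative to 0.5% DMSO, from TaqMan qRT-PCR normalized to three housekeeping genes. Human HepaRG cultures received chemicals for 48 h at eight half-log concentrations up to 100 uM, in duplicate.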

Read-out in assay [18]: Lipase C (LIPC), LIPC (gene 3990)
In words: LTEA_HepaRG_LIPC: Life Technologies and Expression Analysis (LTEA) Assay for Lipase C (LIPC) using HepaRG (AID 2283514). The gist of the method:
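In this multiplexed gene-expression screen, human HepaRG cultures received test chemicals for 48 h across eight concentrations with 100 uM highest, in duplicate. Values reflect LIPC mRNA induction or suppression versus DMSO vehicle, from normalized qRT-PCR.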

Usually AC50 stands for the concentration giving half of the maximal activity seen.

Sequence of Hypoxia-inducible factor 1-alpha (Homo sapiens) (Q16665 whole entry, looked up): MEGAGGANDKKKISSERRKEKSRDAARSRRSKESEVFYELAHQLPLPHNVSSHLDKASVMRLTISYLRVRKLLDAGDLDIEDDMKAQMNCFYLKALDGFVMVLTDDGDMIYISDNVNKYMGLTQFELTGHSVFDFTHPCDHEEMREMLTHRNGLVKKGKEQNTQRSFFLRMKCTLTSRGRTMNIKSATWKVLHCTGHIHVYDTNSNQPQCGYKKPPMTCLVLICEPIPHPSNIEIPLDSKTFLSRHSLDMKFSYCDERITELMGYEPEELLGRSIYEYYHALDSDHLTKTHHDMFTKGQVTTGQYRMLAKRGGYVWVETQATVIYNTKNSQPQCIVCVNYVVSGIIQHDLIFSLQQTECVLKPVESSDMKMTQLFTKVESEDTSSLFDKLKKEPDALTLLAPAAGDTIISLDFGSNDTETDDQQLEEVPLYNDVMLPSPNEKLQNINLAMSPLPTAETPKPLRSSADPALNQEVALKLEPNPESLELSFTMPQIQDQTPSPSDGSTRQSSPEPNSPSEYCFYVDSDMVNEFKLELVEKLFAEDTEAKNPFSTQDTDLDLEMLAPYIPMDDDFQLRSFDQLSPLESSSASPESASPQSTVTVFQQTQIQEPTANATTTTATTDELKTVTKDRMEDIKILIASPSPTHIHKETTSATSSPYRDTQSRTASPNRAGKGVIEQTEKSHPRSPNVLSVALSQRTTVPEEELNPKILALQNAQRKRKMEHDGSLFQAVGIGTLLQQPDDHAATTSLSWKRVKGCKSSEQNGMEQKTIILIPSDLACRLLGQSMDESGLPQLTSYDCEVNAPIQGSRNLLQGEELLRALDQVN

Turning to `c1ccc2[nH]c(-c3cscn3)nc2c1`, the outcome in [1], in assay [2], in assay [3], in [4], in [5] and in [6] was inactive. Moreover, the call (with HGF (gene 3082); in assay [7]; in assay [8]; in assay [10]; in assay [11]; in assay [12]) was inactive. In addition, the compound was classed as inactive in [14], in assay [15], in [16] and in assay [17]. For the same compound, the AC50 was 29 µM (active) in [9]; 35.2 µM (active) in [13]; 40 µM (active) in the assay with MYC, MYC (gene 4609).

On to `CCSC(=O)N(CC(C)C)CC(C)C`, for which the compound was classed as inactive (in assay [1]; in assay [2]; in assay [3]; in assay [4]; in assay [5]; with HGF (gene 3082)). Also, the compound was called inactive in assay [7], in [8], in [9], in assay [10], in assay [11] and in assay [12]. For the same compound, the compound was called inactive in [13], in assay [14], in assay [18], in [15], in [16] and in assay [17]. Also, in the assay with MYC, MYC (gene 4609), the result was inactive.

Regarding `N[C@@H](Cc1cc(I)c(Oc2ccc(O)c(I)c2)c(I)c1)C(=O)O`, the result (in [1]; in assay [2]; in [4]; with HGF (gene 3082); in assay [7]; in [9]) was inactive. Also, the outcome in [10] was “inactive”; in assay [12] it was “inactive”; in assay [14] it was “inactive”; in assay [17], “inactive”; with MYC, MYC (gene 4609), “inactive”. The AC50 in assay [3] is 0.613 µM (active); in assay [5], 0.00253 µM (active); in [8] it was 40 µM (active); in assay [11], 40 µM (active); in assay [13], 0.0152 µM (active); in assay [15] it was 0.00787 µM (active).

Regarding `CC(=O)S[C@@H]1CC2=CC(=O)CC[C@]2(C)[C@H]2CC[C@@]3(C)[C@@H](CC[C@@]34CCC(=O)O4)[C@H]12`, the half-maximal activity concentration (AC50) in [1] was 32.7 µM (active); in assay [7] it was 68.7 µM (active); in assay [11], 63.3 µM (active); in assay [16] it was 67.5 µM (active); in assay [17], 76.1 µM (active). The call (in [2]; in assay [3]; in [4]; in assay [5]; with HGF (gene 3082); in [8]) was inactive. Further, the compound was called inactive in [9], in assay [10], in assay [12], in assay [13], in assay [14] and in [15]. In addition, the outcome in the assay with MYC, MYC (gene 4609) was inactive.

In the case of `CCCCCOC(=O)COc1cc(N2C(=O)C3=C(CCCC3)C2=O)c(F)cc1Cl`, the outcome in assay [1], in assay [2], in [3], in assay [4], in assay [5] and in assay [6] was inactive. In addition, the compound was classed as inactive (in the assay with HGF (gene 3082); in assay [7]; in [8]; in assay [9]; in assay [10]; in assay [11]). The result in assay [12], in [13], in [14], in [18], in assay [15] and in [17] was inactive. In addition, the compound was called inactive with MYC, MYC (gene 4609).

For `CCCCCCC(C)OC(=O)COc1nc(F)c(Cl)c(N)c1Cl` (stereo not given), the compound was classed as inactive (in [1]; in assay [2]; in [3]; in assay [4]; in assay [5]; with HGF (gene 3082)). Moreover, the outcome in assay [7], in assay [8], in assay [9], in assay [10], in [11] and in assay [12] was inactive. In addition, the outcome in assay [13] was “inactive”; in [14], “inactive”; in assay [15], “inactive”; in [16], “inactive”; in assay [17], “inactive”; in the assay with MYC, MYC (gene 4609) it was “inactive”.
